About 83,000 compounds went through this panel and 20% of them were active in at least one assay; those are over-represented in the sample as a whole.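 Values shown are percent growth following 48 h exposure of cells in 96-well plates to a single concentration of compound; below 10 was considered active.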 Values without a mark were called inactive. The source made the active and inactive calls.
What was measured:
Assay in all cases: NCI-60 one-dose screen, 48 h (100 = growth as untreated, 0 = no growth, -100 = all killed)
Details in all cases: 10 µM
EKVX NSCLC = system: EKVX NSCLC
UO-31 renal = system: UO-31 renal
TK-10 renal = system: TK-10 renal
ACHN renal = system: ACHN renal
CAKI-1 renal = system: CAKI-1 renal
A498 renal = system: A498 renal
MOLT-4 leukemia = system: MOLT-4 leukemia
SR leukemia = system: SR leukemia
RPMI-8226 leukemia = system: RPMI-8226 leukemia
OVCAR-8 ovarian = system: OVCAR-8 ovarian
OVCAR-5 ovarian = system: OVCAR-5 ovarian
OVCAR-4 ovarian = system: OVCAR-4 ovarian
SK-OV-3 ovarian = system: SK-OV-3 ovarian
IGROV1 ovarian = system: IGROV1 ovarian
OVCAR-3 ovarian = system: OVCAR-3 ovarian
HS 578T breast = system: HS 578T breast
NCI/ADR-RES ovarian = system: NCI/ADR-RES ovarian
CCRF-CEM leukemia = system: CCRF-CEM leukemia
SN12C renal = system: SN12C renal

| Compound | growth (EKVX NSCLC) [%] | growth (UO-31 renal) | growth (TK-10 renal) | growth (ACHN renal) | growth (CAKI-1 renal) | growth (A498 renal) | growth (MOLT-4 leukemia) | growth (SR leukemia) | growth (RPMI-8226 leukemia) | growth (OVCAR-8 ovarian) | growth (OVCAR-5 ovarian) | growth (OVCAR-4 ovarian) | growth (SK-OV-3 ovarian) | growth (IGROV1 ovarian) [%] | growth (OVCAR-3 ovarian) | growth (HS 578T breast) [%] | growth (NCI/ADR-RES ovarian) | growth (CCRF-CEM leukemia) | growth (SN12C renal) [%] |
| --- | --- | --- | --- | --- | --- | --- | --- | --- | --- | --- | --- | --- | --- | --- | --- | --- | --- | --- | --- |
| O=C(CCCCCCC(=O)Nc1ccccc1)NO | 28.8 | -2.53% (active) | 6.84% (active) | 4.68% (active) | -28.3% (active) | -44.9% (active) | -5.35% (active) | 9.82% (active) | 12.8% | 9.38% (active) | 1.38% (active) | 38.3% | 1.71% (active) | 23.7 | -1.79% (active) | 22.2 | -18.2% (active) |  |  |
| CC(C)C[C@H](NC(=O)Cn1cccc(CNC(=O)c2ccccc2)c1=O)B(O)O |  | 50.9% | 16.8% | 24.5% |  | -12.2% (active) | -7.9% (active) |  | 0.606% (active) | 54.4% | 38.8% | 36.7% | 58.5% | 51.5 | -43.2% (active) | 16.6 | 103% | 2.66% (active) |  |
| N=C1S/C(=C/c2ccc(-c3ccc4c(c3)C(=O)NC4=O)o2)C(=O)N1c1ccc(Br)cc1 |  | -13.3% (active) | 42.6% | 52% | 33.7% | 39.5% | 52.2% |  | 38.8% | 37.8% | 86.3% | 1.3% (active) | 62.3% | 21.9 |  | 61.6 |  |  |  |
| CC(=O)/C(=C/c1ccc(Br)cc1)C(=O)c1ccccc1 |  | 57.4% |  | 56.1% |  | 91.6% | -5.12% (active) | -16.8% (active) | -26.3% (active) | 63.7% | 86.6% | 81.4% | 120% | 74 | 81.9% | 90.7 | 85.8% | -7.34% (active) | 69.1 |
| O=C1/C(=C/c2cccc(F)c2)Cc2ccccc21 |  | 92.8% | 94.2% | 102% | 82.9% |  | 112% |  | 93.3% | 97.4% | 120% | 97.5% | 108% | 99.6 | 113% | 181 |  |  | 98.6 |
| CC(C)(C)OC(=O)CN1CCc2c(sc3ncnc(N/N=C/c4ccccc4Br)c23)C1 | 44.5 | 37.6% | 90.8% | 56.6% | 51.3% | 77% | 11.1% | 37.6% |  | 61.5% | 92.3% | 74.7% | 109% | 50.6 | 69% |  | 71.7% |  |  |
| CCN(CC)CCOc1cccc2c1C(=O)c1cccc(OCCN(CC)CC)c1C2=O | 53.6 | 41% | 47.4% | 17.7% |  | 63% | 8.32% (active) | 10.3% | 11% | 25.7% |  | 45.9% | 33.8% | 33.9 | 47% | 78.9 | 86.5% | 22.3% | 27.5 |
| NC1=NC(c2ccccc2)C2=C(N1)/C(=C/c1ccccc1)CCC2 (stereo not given) | 95 | 70.5% |  | 108% | 93.8% | 75% | 77.8% | 46% | -7.58% (active) | 80% | 106% | 81.3% | 74% | 100 |  |  | 95.8% | 91% | 91.6 |
| S=c1cnc2ccccc2[nH]1 | 107 | 76.6% | 112% | 101% |  | 99% | 91.7% | 103% | 100% | 96.2% | 104% | 105% | 96% | 97.2 | 106% |  | 98.6% | 103% | 104 |
| COc1ccc(C2CC(c3cccs3)=NN2c2ccc(S(N)(=O)=O)cc2)cc1 (stereo not given) |  |  | 108% | 90.2% | 88.9% | 78.5% | 71.3% | 83% | 61.2% | 84.4% | 95.4% | 107% | 88.5% |  | 92.5% | 97.4 | 77.4% | 76.3% | 91.3 |
| COc1ccc(-c2nc(-c3nc4ccc(C)cc4[nH]3)cc3c2[nH]c2ccccc23)cc1 |  |  | 45% | 26.8% | 44.4% | 68% | 21.9% | 10.2% | 16.2% | 21.4% | 83.9% | 45.1% | 107% |  | 45.1% | 66.9 | 19.4% | 29.4% | 28.5 |
| CCOC(=O)c1cc(C(=O)c2cc(OC)cc(OC)c2)n2nc(C)ccc12 | 75.5 | 44.9% | 65% | 60.5% |  | -1.92% (active) | 29.5% | 18.4% | 12.2% | 29.7% | 59.6% | 56.6% | 6.35% (active) | 44.8 | 1.01% (active) | 36.4 | 19.5% | 13.7% |  |
| COc1cc2cc(Oc3ccc(NC(=O)Nc4ccc(Cl)c(Cl)c4)cc3)c(C)nc2cc1OC | 21 | 3.69% (active) |  | 16.4% |  | 35.8% | 3.69% (active) | 18% | 4.2% (active) | 15% | 53% | 31.9% | 28.6% | 18.6 | -10% (active) | 45.1 | 17.1% | 13.3% | 22.1 |
| CCCc1nc(C(C)(C)O)c(C(=O)O)n1Cc1ccc(-c2ccccc2-c2nn[nH]n2)cc1 | 106 | 84.6% | 96.8% | 93.5% |  | 80.2% | 107% |  | 104% | 91.7% | 104% | 100% | 106% | 114 | 117% | 102 | 105% | 95.8% | 96.4 |
| COc1cccc(C2C(C#N)=C(N)Oc3cc(N)ccc32)c1 (stereo not given) | 55.7 | 49.7% |  | 55.4% | 31.9% | 1.48% (active) | 28.9% | 14.4% | 19.6% | 30.7% | 40.6% | 43.8% | 48.9% | 32.4 | -26.5% (active) |  | -7.69% (active) | 11.4% | 36.3 |
